An excerpt weighted towards active compounds, which were near 2.7% of everything screened.
ERG Ets-DNA blk – blocks human ERG Ets domain binding to DNA. P11308. fluorescence polarization, His-ERG Ets domain / labelled DNA. Potency, µM (highest dose often 76.9 µM), inactives show at the highest dose FP activity, negative = inhibition, usual class: inhibitors. 370,000 tested, 0.028% active. AID 624246; active = well fitted inhibition curve with a large enough effect in the polarisation, with a control signal flat; inconclusive = small, poorly fitted or top-dose-only effect, or effect the other way, or a change in a side signal; inactive = no such curve, though single readings can be large or run the other way; the % refers to the polarisation;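 note: polarization taken with two DNA probes labelled with fluorescein and Texas red; potency is the fitted concentration of half-maximal effect; % of control where 0% means no effect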
Target sequence (P11308 whole entry, looked up, the tested form may be a part): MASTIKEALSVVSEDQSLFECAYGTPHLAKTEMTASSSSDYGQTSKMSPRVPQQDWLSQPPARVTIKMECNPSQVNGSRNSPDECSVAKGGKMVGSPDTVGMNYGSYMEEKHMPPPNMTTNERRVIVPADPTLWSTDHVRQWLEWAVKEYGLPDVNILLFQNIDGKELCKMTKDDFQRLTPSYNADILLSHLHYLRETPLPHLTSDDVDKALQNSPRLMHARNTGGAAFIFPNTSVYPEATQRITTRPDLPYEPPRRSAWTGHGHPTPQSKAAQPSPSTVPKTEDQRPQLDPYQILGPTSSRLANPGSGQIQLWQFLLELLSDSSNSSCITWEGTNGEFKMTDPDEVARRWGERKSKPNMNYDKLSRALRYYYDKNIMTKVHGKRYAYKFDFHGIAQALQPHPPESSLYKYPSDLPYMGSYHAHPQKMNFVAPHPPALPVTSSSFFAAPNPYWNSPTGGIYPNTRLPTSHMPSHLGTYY
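His-tagged ERG Ets domain (1 uM in the protein solution; 300mM KCl, 50mM Tris-HCl, 1mM EDTA, 1mM DTT, pH 7.5) received compound, then a probe mix of 5 nM fluorescein-DNA and 100nM Texas-615-DNA. Fluorescence polarization was read for both dyes.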
Nrf2 block – inhibitors of Nrf2 signaling; Potency, µM (doses to about 46 µM), for the others: at the highest dose activity change, negative = inhibition, usual class: inhibitors; AID 504444; A549 ARE-Fluc reporter, luciferase luminescence, 18-24 h; 360,000 tested, 2.1% active; note: potency is the fitted concentration of half-maximal effect; % is set by controls: 0 for no effect and ±100 for the full control effect; nearly all actives have a fitted effect of over 60% in size
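A549 ARE_Fluc cells (5000/well, 5% FBS OPTI-MEM) pre-incubated 2 h, then treated with compounds 18-24 h at 37C/5% CO2 in concentration-response. CellTiter-Fluor viability read first; BugLite luciferase luminescence after 15 min at room temperature gives Nrf2 activity.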
A549 tox-1 – kills or reduces viability of A549 cells in Nrf2 counter-screen; A549 ARE-Fluc cells, CellTiter-Fluor viability, 18-24 h; Potency, µM (doses to about 46 µM), for inactives: top-dose activity change, negative = cytotoxicity, most hits filed as inhibitors; 390,000 tested, 0.16% active; AID 504648; note: potency is the fitted concentration of half-maximal effect; % is set by controls: 0 for no effect and ±100 for the full control effect
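Cytotoxicity counterscreen: CellTiter-Fluor fluorescence was measured in A549 ARE_Fluc cells after 18-24 h of compound exposure in a concentration series. The subsequent BugLite luminescent read reports ARE-luciferase activity.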
12-LOX inh – blocks human arachidonate 12S-lipoxygenase. P18054. purified 12hLO, xylenol orange hydroperoxide absorbance. Potency, µM (top dose mostly 108 µM), for inactives: at the top dose activity change, negative = inhibition, hits mostly inhibitors. 580,000 tested, 1.1% active. AID 1671190; note: potency is the fitted concentration of half-maximal effect; % is set by controls: 0 for no effect and ±100 for the full control effect
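Purified human 12hLO (150 nM final) in 25 mM Hepes, 0.01% Triton X-100, pH 7.0 was preincubated 15 min at room temperature with compound. Then 40 uM arachidonic acid was added, 30 min. Hydroperoxide was read by Fe-XO absorbance ratio 573/405 nm.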
Nrf2 ARE act – activators of Nrf2 (ARE) signaling; AREc32 ARE-luciferase reporter (MCF7-derived line), luminescence, 24 h; Potency, µM (titrated, usually from 46.1 µM), for the others: top-dose activation, actives largely listed as activators; AID 624171; 410,000 tested, 0.31% active; note: potency is the fitted concentration of half-maximal effect; % of control where 0% means no effect; nearly all actives have a fitted effect of over 65% in size
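Cells of the AREc32 ARE-luciferase line are plated in OPTI-MEM containing 5% FBS and left overnight at 37 deg C. Compounds are pinned in, incubation continues 24 hr, and firefly luciferase signal is then measured.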
LDHA block – inhibitors of human lactate dehydrogenase A; 480,000 tested, 0.15% active; activity change, % (values are at about 110 or 230 µM); AID 1347041; purified LDHA, NADH/diaphorase-resazurin fluorescence; stronger effect = lower value; P00338; in the data active = activity change below about -30%; inconclusive = mostly about -25% to -30%;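 note: plate controls were DMSO wells for no effect and wells without enzyme for full effect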
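LDH5 2 nM; NADH 0.06 mM, pyruvate 0.2 mM; 200 mM Tris pH 7.4, EDTA, Tween-20; 5 min RT. Detection: diaphorase 0.133 mg/mL + resazurin 37 µM, fluorescence ex540/em590 at 0 and 20 min; normalized to enzyme-free and DMSO wells.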
FLuc enzyme inh – firefly luciferase inhibition, Nrf2 hit validation. shares compounds with Nrf2 block. purified firefly luciferase, luminescence inhibition. Potency, µM (doses to about 57.5 µM), without a hit: at the highest dose activity change, negative = inhibition, actives largely listed as inhibitors. 1,400 tested, 4% active; note: potency is the fitted concentration of half-maximal effect; % is set by controls: 0 for no effect and ±100 for the full control effect; nearly all actives have a fitted effect of over 65% in size
A549 tox-2 – toxic to A549 ARE-Fluc cells in Nrf2 counterscreen | shares compounds with Nrf2 block | A549 ARE-Fluc cells, cytotoxicity counterscreen | Potency, µM (top dose mostly 46.1 µM), for inactives: at the highest dose activity change, negative = cytotoxicity, most hits filed as inhibitors | 1,400 tested, 2% active | AID 720523;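 note: potency is the fitted concentration of half-maximal effect; cells exposed to compounds for 18 to 24 hours; % is set by controls: 0 for no effect and ±100 for the full control effect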
Nrf2 ARE inh – confirmation of Nrf2 inhibitors in A549 ARE reporter cells; shares compounds with Nrf2 block; A549 ARE-firefly luciferase reporter, luminescence; Potency, µM (highest dose often 46.1 µM), for the others: top-dose activity change, negative = inhibition, hits mostly inhibitors; 1,400 tested, 74% active; AID 720524; note: potency is the fitted concentration of half-maximal effect; % is set by controls: 0 for no effect and ±100 for the full control effect; nearly all actives have a fitted effect of over 65% in size
* hit, by the source's call; [ ] = dose if it differs, or a comment. Unless noted, calls come from the whole dose curve; as a rule, active = well fitted curve in the direction sought with a large enough effect; inconclusive = small, poorly fitted or top-dose-only effect, or another doubt; inactive = no such curve, though single readings can be large; an effect the other way counts as inactive or inconclusive.

How did O=C(/C=C/c1cccc(Cl)c1Cl)c1ccccc1OC(F)F do in these assays?
12-LOX inh: inconclusive; LDHA block: 9

What do the screens show for `O=c1c2cccc3c2c(nn1CN1CCOCC1)-c1ccccc1-3`?
ERG Ets-DNA blk: 1%; Nrf2 block: 3.7µM*; A549 tox-1: -13%; Nrf2 ARE act: 14%; LDHA block: -1; FLuc enzyme inh: 3%; A549 tox-2: -9%; Nrf2 ARE inh: 8.2µM*

Results for COc1ccc(CC(=O)Nc2ccncc2Cl)cc1 ?
ERG Ets-DNA blk: 1%; Nrf2 block: 5.2µM*; A549 tox-1: -1%; 12-LOX inh: -4%; Nrf2 ARE act: -1%; LDHA block: 0; FLuc enzyme inh: 2%; A549 tox-2: 7%; Nrf2 ARE inh: inconclusive

What do the screens show for `CCCCOc1ccccc1NC(=O)c1scc2c1OCCO2`?
ERG Ets-DNA blk: 0%; Nrf2 block: 5.2µM*; A549 tox-1: 1%; 12-LOX inh: 143%; Nrf2 ARE act: 6%; LDHA block: 2; FLuc enzyme inh: -14%; A549 tox-2: 4%; Nrf2 ARE inh: 6%

What do the screens show for `C[n+]1ccccc1N1CCN(c2ccccc2Cl)CC1`?
ERG Ets-DNA blk: 16%; Nrf2 block: 3.3µM*; A549 tox-1: -3%; 12-LOX inh: inconclusive; Nrf2 ARE act: -1%; LDHA block: -11; FLuc enzyme inh: 3%; A549 tox-2: -12%; Nrf2 ARE inh: 6.5µM*

How did S=C(NCCc1ccccn1)NC1CCCCC1 do in these assays?
ERG Ets-DNA blk: -3%; Nrf2 block: 30%; A549 tox-1: 2%; 12-LOX inh: 21%; Nrf2 ARE act: 1%; LDHA block: -2

What do the screens show for `CCN(CC)S(=O)(=O)c1ccc(/C=C/C(=O)Nc2ccc(F)c(F)c2F)cc1`?
ERG Ets-DNA blk: 7%; Nrf2 block: inconclusive; A549 tox-1: -4%; 12-LOX inh: -3%; Nrf2 ARE act: 6%; LDHA block: -3; FLuc enzyme inh: -10%; A549 tox-2: -5%; Nrf2 ARE inh: inconclusive

Results for CCc1ccc(NC(=O)c2cnc3sc(N4CCCC4)nn3c2=O)cc1 ?
ERG Ets-DNA blk: 8%; Nrf2 block: -25%; A549 tox-1: 11%; 12-LOX inh: -19%; Nrf2 ARE act: 0%; LDHA block: -7

How did Cn1c(=O)c2c(ncn2CC(=O)Nc2ccccc2C(=O)NC2CCCC2)n(C)c1=O do in these assays?
12-LOX inh: -13%; LDHA block: 2

What do the screens show for `C/C(Cl)=C\Cn1c(NCCc2ccccc2)nc2c1c(=O)n(C)c(=O)n2C`?
Nrf2 block: 2.9µM*; A549 tox-1: -16%; 12-LOX inh: -6%; Nrf2 ARE act: 0%; LDHA block: -3; FLuc enzyme inh: 1%; A549 tox-2: -11%; Nrf2 ARE inh: 7.3µM*

What do the screens show for `CCCCCCCCCCn1c2c(c(=N)c3c1CCC3)CCC2`?
ERG Ets-DNA blk: 5%; Nrf2 block: inconclusive; A549 tox-1: inconclusive; 12-LOX inh: inconclusive; Nrf2 ARE act: -5%; LDHA block: -2

How did Cc1ccc(NC(=S)NCc2ccccc2)c(C)c1 do in these assays?
ERG Ets-DNA blk: -13%; Nrf2 block: 11%; A549 tox-1: 9%; 12-LOX inh: 0%; Nrf2 ARE act: 0%; LDHA block: 1

High-throughput results (PubChem)
